L3MBTL1 inh-1: L3MBTL1 (human) inhibition. Q9Y468. AlphaScreen L3MBTL1–H3K9me1 peptide binding. Potency, µM (doses to about 57.1 µM), for the others: at the highest dose activity, negative = inhibition, hits mostly inhibitors. 230,000 compounds, 0.66% hits. AID 485360; also: % is scaled to controls: 0 for no effect and ±100 for the full control effect; nearly all actives have a fitted effect of over 60% in size
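AlphaScreen proximity signal between nickel-chelate acceptor and streptavidin donor beads (final 10 ug/mL) reports binding of 50 nM L3MBTL1 to 75 nM biotin-H3 K9me1 peptide; complex incubated with compounds 30 min at room temperature; cefsulodin titration as control.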
BLM inh: Bloom syndrome helicase (human) inhibition; recombinant BLM DNA unwinding, fluorescence dequenching; Potency, µM (titrated, usually from 56.1 µM), inactives show top-dose activity change, negative = inhibition, actives largely listed as inhibitors; 350,000 compounds, 0.2% hits; AID 2528;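 also: plate controls were vehicle for no effect and no enzyme for full effect; nearly all actives have a fitted effect of over 35% in size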
JMJD2E inh: blocks human JMJD2E demethylase activity. Potency, µM (highest dose often 57.1 µM), without a hit: top-dose activity change, negative = inhibition, most hits filed as inhibitors. JMJD2E catalytic domain, FDH-coupled NADH fluorescence (FDH is formaldehyde dehydrogenase). 230,000 compounds, 1.6% hits. B2RXH2; active = well fitted inhibition curve with a large enough effect, not every such curve was filed as active; inconclusive = small, poorly fitted or top-dose-only effect, or another doubt; inactive = no such curve, though single readings can be large or run the other way;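 also: 0% = wells with enzyme and -100% = buffer wells without enzyme; nearly all actives have a fitted effect of over 50% in size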
RECQ1 inh-1: inhibitors of human RECQ1 DNA helicase; P46063; 240,000 compounds, 0.54% hits; RECQ1 DNA unwinding, red fluorescence kinetic read; Potency, µM (highest dose often 57.3 µM), for the others: top-dose activity, negative = inhibition, actives largely listed as inhibitors; AID 2549;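 also: plate controls were vehicle for no effect and no enzyme for full effect; nearly all actives have a fitted effect of over 30% in size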
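RECQ1T1 50 nM; forked duplex (20 bp + 30-nt ss tails) 200 nM, ATP 2 mM final; pH 8.0, 2 mM MgCl2, 2.5 ug/ml poly(dI-dC); 15 min compound preincubation; discontinuous kinetic read over 2 h at RT.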
APE1 inh: inhibitors of human APE1 endonuclease. recombinant APE1, TAMRA/BHQ-2 abasic DNA cleavage fluorescence. 350,000 compounds, 0.35% hits. P27695. Potency, µM (top dose mostly 65.8 µM), inactives show at the highest dose activity change, negative = inhibition, usual class: inhibitors;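 also: plate controls were vehicle for no effect and reference inhibitor for full effect; nearly all actives have a fitted effect of over 55% in size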
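APE1 at 0.75 nM preincubated 15 min at room temperature with compound. Reaction then started with 50 nM double-stranded THF-abasic substrate labelled with TAMRA/BHQ-2, and 525/598 nm fluorescence read kinetically. Activity taken as third-minus-first read difference, normalized to DMSO and NSC13755 controls.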
TDP1 inh: blocks human tyrosyl-DNA phosphodiesterase 1; Q9NUW8; 350,000 compounds, 0.28% hits; recombinant TDP1, AlphaScreen DNA substrate cleavage; Potency, µM (top dose mostly 130 µM), for the others: at the highest dose activity change, negative = inhibition, actives largely listed as inhibitors; AID 485290; also: % is scaled to controls: 0 for no effect and ±100 for the full control effect; nearly all actives have a fitted effect of over 40% in size
Target sequence (Q9NUW8 whole entry, looked up): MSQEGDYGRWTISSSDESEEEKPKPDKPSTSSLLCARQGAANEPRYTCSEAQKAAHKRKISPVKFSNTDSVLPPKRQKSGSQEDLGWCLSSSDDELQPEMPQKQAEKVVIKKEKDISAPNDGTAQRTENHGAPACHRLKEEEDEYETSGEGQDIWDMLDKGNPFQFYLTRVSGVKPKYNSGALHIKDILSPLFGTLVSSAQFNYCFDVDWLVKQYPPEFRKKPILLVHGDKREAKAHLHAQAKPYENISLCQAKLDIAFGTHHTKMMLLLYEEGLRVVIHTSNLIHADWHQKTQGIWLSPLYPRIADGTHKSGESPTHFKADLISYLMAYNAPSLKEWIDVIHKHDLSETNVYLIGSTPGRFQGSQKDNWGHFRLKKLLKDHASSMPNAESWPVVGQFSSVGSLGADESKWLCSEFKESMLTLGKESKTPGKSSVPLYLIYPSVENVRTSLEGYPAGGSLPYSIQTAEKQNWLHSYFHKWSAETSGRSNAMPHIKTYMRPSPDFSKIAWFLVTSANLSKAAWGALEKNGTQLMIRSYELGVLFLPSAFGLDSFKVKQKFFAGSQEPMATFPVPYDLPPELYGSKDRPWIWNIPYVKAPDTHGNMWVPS
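Signal: AlphaScreen proximity between streptavidin donor and anti-FITC acceptor beads on intact substrate. Reaction: Tdp1 1 nM, substrate 15 nM final, 5 min RT after 15 min compound preincubation.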
RECQ1 inh-2: blocks human RECQ1 DNA unwinding | AID 504841 | 1,100 compounds, 15% hits | recombinant RECQ1 DNA unwinding, red fluorescence | shares compounds with RECQ1 inh-1 | Potency, µM (top dose mostly 119 µM), inactives show top-dose activity, negative = inhibition, hits mostly inhibitors; also: % is scaled to controls: 0 for no effect and ±100 for the full control effect; nearly all actives have a fitted effect of over 50% in size
L3MBTL1 inh-2: L3MBTL1 binding inhibition validated; 500 compounds, 91% hits; Potency, µM, most hits filed as inhibitors; shares compounds with L3MBTL1 inh-1; L3MBTL1 methyl-lysine binding inhibition, biochemical qHTS; also: nearly all actives have a fitted effect of over 70% in size
L3MBTL1 ctr: counter-screen for L3MBTL1 inhibitors: AlphaScreen signal interference; Potency, µM (series often up to 57.1 µM), without a hit: at the top dose activity change, negative = inhibition, usual class: inhibitors; AlphaScreen counterscreen, signal inhibition; shares compounds with L3MBTL1 inh-1; 500 tested, under 10 active; AID 602224; also: 0% is about no effect
* = called active by the depositor; i = inactive; u = inconclusive; x = no result shown; [ ] = remark or other dose. The sample as a whole holds a higher share of hits than the screen did. Unless noted, calls follow the shape of the dose curve; as a rule, active = well fitted curve in the direction sought with a large enough effect; inconclusive = small, poorly fitted or top-dose-only effect, or another doubt; inactive = no such curve, though single readings can be large; an effect the other way counts as inactive or inconclusive. Potency is read from the fitted curve at half-maximal effect.

SMILES	L3MBTL1 inh-1	BLM inh	JMJD2E inh	RECQ1 inh-1	APE1 inh	TDP1 inh	L3MBTL1 inh-2	L3MBTL1 ctr	others
C[C@H](N)CCP(=O)(O)O	x	x	x	i	3%	-2%	x	x
CC[C@H]1OC(=O)[C@H](C)[C@@H](O[C@H]2C[C@@](C)(OC)[C@@H](O)[C@H](C)O2)[C@H](C)[C@@H](O[C@@H]2O[C@H](C)C[C@H](N(C)C)[C@H]2O)[C@](C)(O)C[C@@H](C)/C(=N\OCOCCOC)[C@H](C)[C@@H](O)[C@]1(C)O	x	x	x	x	7%[21 µM]	x	x	x
Nc1c(C(=O)O)ccc2c1C(=O)c1ccccc1C2=O	-21%	-15%	3%	u	u	8%	x	x
O=C(Nc1cccc(C(=O)N2CCOCC2)c1)c1ncn[nH]1	28µM*	0%	2%	-17%	-2%	4%	21*	u
O=C(/C=C/c1ccco1)NCC1OCCc2ccccc21 (centres undefined)	22µM*	u	u	u	u	x	6*	1%	RECQ1 inh-2=6.3µM*
O=C(O)/C=C/c1nc(-c2ccccc2)n2ccccc12	18µM*	16%	1%	2%	1%	-5%	u	-15%
CCN(c1ccc(C)cc1C)S(=O)(=O)c1nnc(NC(=O)c2ccccc2OC)s1	x	0%	x	x	x	0%	x	x
COC(=O)c1ccccc1NC(=O)CCS(=O)(=O)c1ccc(Br)cc1	8.9µM*	2%	u	32µM*	u	x	2.7*	4%	RECQ1 inh-2=u
COc1cc(/C=C(\C#N)c2nc3ccccc3[nH]2)cc(OC)c1O	-24%	-26%	9%	u	u	5%	x	x	RECQ1 inh-2=56µM*
Cc1ccc2c(CC(=O)OCC(=O)N(CC(C)C)c3c(N)n(Cc4ccccc4)c(=O)[nH]c3=O)coc2c1	32µM*	x	x	x	-28%	0%	21*	9%
O=C1CSC(=S)N1Cc1cccnc1	x	-6%	-9%	25µM*	u	9%	x	x	RECQ1 inh-2=u
CCCNC(=O)c1cnc2sc(N3CCCCCC3)nn2c1=O	x	0%	x	x	x	5%	x	x
COC(=O)C1=C(C(=O)OC)[C@@H]2Nc3ccccc3[C@@]23C[C@@H](C(=O)OC)N(S(=O)(=O)c2ccc(C#N)cc2)C3=N1	x	-3%[12.4 µM]	3%[11.4 µM]	-2%[11.5 µM]	-4%[12.4 µM]	11%[12.3 µM]	x	x
COc1ccc(CNC(=O)c2ccc(Cn3c(=O)c4cccn4c4cccnc43)cc2)cc1OC	x	-9%	x	x	x	5%	x	x
CC1CCN(C(=O)Nc2ccc3nsnc3c2)CC1	5%	-8%	u	i	u	0%	x	x
Cc1cc(C(=O)Nc2nc(-c3ccccn3)cs2)ccc1[N+](=O)[O-]	x	-4%	u	-9%	0%	9%	x	x
Cc1ccc(S(=O)(=O)NC(=O)NC2CCCCCCC2)cc1	x	5%	x	x	x	x	x	x
O=C(O)CCCCCn1c(SCC(=O)c2ccc(O)c(O)c2)nc2ccsc2c1=O	32µM*	2%	10µM*	-20%	u	x	3*	-1%
O=C(O)c1ccc2c3c(cccc13)C(=O)N(c1ccccc1)C2=O	13µM*	-13%	u	u	u	x	2.7*	4%
N#Cc1nc(NC2CCCC2)c2ncn(-c3cc(F)cc(F)c3)c2n1	x	x	x	x	x	-3%	x	x
COc1ccc2[nH]cc(CCNc3ncnc4ccc(-c5ccoc5)cc34)c2c1	x	-1%	x	u	-4%	x	x	x	RECQ1 inh-2=u
O=C(c1cc(-c2ccccc2)on1)N1CCCc2ccccc21	28%	-15%	2%	-12%	3%	3%	x	x
CCOC(=O)CN(Cc1cc(OC)cc(N(C)C)c1OC)C(=O)C1CC(CO[Si](C)(C)C(C)(C)C)=CN1C(=O)OC(C)(C)C (centres undefined)	x	-5%	x	i	2%	10%	x	x
O=C(O)CC/C(=C\c1cccc(NC(=O)c2ccccc2Cl)c1)c1nc2ccccc2s1	35µM*	-18%	u	u	u	x	u	-3%	RECQ1 inh-2=u
CCNc1ncc2nc(-c3ccc(F)cc3)c(=O)n(CCc3ccccc3)c2n1	x	-12%	x	28µM*	0%	x	x	x	RECQ1 inh-2=79µM*
SMILES	L3MBTL1 inh-1	BLM inh	JMJD2E inh	RECQ1 inh-1	APE1 inh	TDP1 inh	L3MBTL1 inh-2	L3MBTL1 ctr	others
CCN(CC(=O)Nc1c(F)cccc1F)C(=O)/C=C/c1ccc2ccccc2n1	3.2µM*	x	x	x	1.7µM*	x	1.7*	8%
COc1ccc(CNC(=O)c2cnc(C)cn2)cc1	22µM*	4%	-4%	-2%	-3%	-3%	17*	13%
O=C(CSc1nnc(-c2ccccc2)o1)c1nnc(-c2ccccc2)o1	-6%	-17%	u	u	2%	9%	x	x	RECQ1 inh-2=-22%
Cc1cc2c(c(=O)o1)C(c1ccc([N+](=O)[O-])o1)C(C#N)=C(N)O2 (centres undefined)	32µM*	-1%	u	22µM*	8.9µM*	x	u	9%	RECQ1 inh-2=-19%
COc1cccc(NC(=O)c2ccc(-c3nc(COc4ccccc4)c(C)o3)cc2)c1	x	-1%	x	x	x	3%	x	x
CC12CCC=CC1C(c1ccc(C(F)(F)F)cc1)N(Cc1ccccc1)C2=O (centres undefined)	x	-16%	x	-11%	0%	1%	x	x
Cc1nn(Cc2c(Cl)cccc2Cl)c(C)c1C(=O)NCc1ccc(C)n1C	x	-5%	u	u	-4%	4%	x	x	RECQ1 inh-2=-9%
N=C(N)c1ccc(O)cc1	-3%	0%	-12%	6%	-2%	6%	x	x
COc1cccc(=O)c2c(C)n(-c3ccc(C(=O)O)cc3)c(C)c12	25µM*	2%	u	u	u	u	21*	-15%	RECQ1 inh-2=u
CN(C)Cc1ccccc1-c1cncnc1NCc1ccccc1	x	-13%	u	6%	0%	x	x	x
Cc1ccc(C(=O)OCC(=O)c2ccc(CC(=O)N3CCOCC3)s2)c(C)c1	20µM*	x	x	x	u	50µM*	3*	8%
CCN(c1ccccc1)S(=O)(=O)c1ccc(Cl)c(NC(=O)CSc2nncn2C)c1	2%	-1%	1%	-3%	11%	0%	x	x
COCCn1c(C)cc(C(=O)COC(=O)c2cc3c(s2)CCC3)c1C	10µM*	-25%	u	u	13µM*	x	6.7*	u	RECQ1 inh-2=u

Source: PubChem BioAssay
